# “And” between values parts separate entries of the source, which are not always exact repeats. Equal entries are not always repeated. Results filed as inconclusive are left out. Where a call stands in place of a potency, no number is given. The source made the active and inactive calls. Unless noted, calls come from the whole dose curve; as a rule, active = well fitted curve in the direction sought with a large enough effect in the repeat runs; inconclusive = weak or mixed curves; inactive = no such curve, though single readings can be large; an effect the other way counts as inactive or inconclusive.
# Assays:
# [1] = target: Estrogen receptor beta (Homo sapiens) (UniProt Q92731); experiment: qHTS assay to identify small molecule agonists of the estrogen receptor beta (ER-beta) signaling pathway (AID 1259377; active = well fitted activation curve with a large enough effect in the signal ratio in the repeat runs, not every such curve was filed as active; the % refers to the signal ratio)
# Estrogen receptor beta (Homo sapiens), sequence (Q92731 whole entry, looked up): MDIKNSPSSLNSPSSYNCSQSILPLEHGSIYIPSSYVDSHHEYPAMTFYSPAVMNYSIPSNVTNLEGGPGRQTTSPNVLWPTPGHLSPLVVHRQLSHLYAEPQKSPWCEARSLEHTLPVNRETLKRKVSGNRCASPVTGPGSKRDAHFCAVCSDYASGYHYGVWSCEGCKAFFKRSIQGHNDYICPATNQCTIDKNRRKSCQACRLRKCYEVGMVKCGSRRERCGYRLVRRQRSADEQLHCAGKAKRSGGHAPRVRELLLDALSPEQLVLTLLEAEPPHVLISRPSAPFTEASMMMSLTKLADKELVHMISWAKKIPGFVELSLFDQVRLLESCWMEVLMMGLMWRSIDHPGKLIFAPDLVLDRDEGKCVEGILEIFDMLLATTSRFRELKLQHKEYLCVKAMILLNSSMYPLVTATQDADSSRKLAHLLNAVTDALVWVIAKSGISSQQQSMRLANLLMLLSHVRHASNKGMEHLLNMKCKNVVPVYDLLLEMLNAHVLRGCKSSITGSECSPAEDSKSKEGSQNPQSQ
# How it was run: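 ER-beta-UAS-bla HEK293T cells in medium with 2% charcoal-stripped FBS were exposed to compounds for 16 h at 37C. Beta-lactamase reporter activity was read as fluorescence after 2 h with LiveBLAzer B/G FRET substrate at room temperature.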
# [2] = target: Estrogen receptor beta (Homo sapiens) (UniProt Q92731); experiment: qHTS assay to identify small molecule antagonists of the estrogen receptor beta (ER-beta) signaling pathway (AID 1259378; active = well fitted inhibition curve with a large enough effect in the signal ratio in the repeat runs, not every such curve was filed as active; the % refers to the signal ratio)
# How it was run: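 Antagonist mode: compounds added to beta-lactamase reporter HEK293T ER-beta-UAS cells stimulated with E2 (1nM final), 16 hr at 37C. LiveBLAzer B/G FRET substrate, 2 hours room temperature, fluorescence read-out.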
# [3] = qHTS assay to identify small molecule antagonists of the estrogen receptor beta (ER-beta) signaling pathway - cell viability counter screen (AID 1259382); note: series mostly up to about 92 µM; nearly all actives have a fitted effect of over 55% in size
# How it was run: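 Agonist-stimulated (1nM E2) ER-beta-UAS-bla HEK293T cells are incubated with library compounds for 16 hr at 37C. Cell viability is then assessed in the reporter-assay wells by adding CellTiter-Glo and reading luminescence after 30 min.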
# [4] = qHTS assay to identify small molecule agonists or antagonists of the thyroid stimulating hormone receptor (TSHR) signaling pathway - wild type cell line counter screen (AID 1259384; calls by dose curve)
# How it was run: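 Counter screen in untransfected Hek293: compounds (15-point titration, triplicate) plus phosphodiesterase inhibitor Ro20-1724 added after 18 h plating; 30 min RT. Intracellular cAMP via competitive d2/cryptate immunoassay, 1 h incubation.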
# [5] = target: Thyrotropin receptor (Homo sapiens) (UniProt P16473); experiment: qHTS assay to identify small molecule antagonists of the thyroid stimulating hormone receptor (TSHR) signaling pathway (AID 1259385; calls by dose curve; note: nearly all actives have a fitted effect of over 20% in size)
# Thyrotropin receptor (Homo sapiens), sequence (P16473 whole entry, looked up): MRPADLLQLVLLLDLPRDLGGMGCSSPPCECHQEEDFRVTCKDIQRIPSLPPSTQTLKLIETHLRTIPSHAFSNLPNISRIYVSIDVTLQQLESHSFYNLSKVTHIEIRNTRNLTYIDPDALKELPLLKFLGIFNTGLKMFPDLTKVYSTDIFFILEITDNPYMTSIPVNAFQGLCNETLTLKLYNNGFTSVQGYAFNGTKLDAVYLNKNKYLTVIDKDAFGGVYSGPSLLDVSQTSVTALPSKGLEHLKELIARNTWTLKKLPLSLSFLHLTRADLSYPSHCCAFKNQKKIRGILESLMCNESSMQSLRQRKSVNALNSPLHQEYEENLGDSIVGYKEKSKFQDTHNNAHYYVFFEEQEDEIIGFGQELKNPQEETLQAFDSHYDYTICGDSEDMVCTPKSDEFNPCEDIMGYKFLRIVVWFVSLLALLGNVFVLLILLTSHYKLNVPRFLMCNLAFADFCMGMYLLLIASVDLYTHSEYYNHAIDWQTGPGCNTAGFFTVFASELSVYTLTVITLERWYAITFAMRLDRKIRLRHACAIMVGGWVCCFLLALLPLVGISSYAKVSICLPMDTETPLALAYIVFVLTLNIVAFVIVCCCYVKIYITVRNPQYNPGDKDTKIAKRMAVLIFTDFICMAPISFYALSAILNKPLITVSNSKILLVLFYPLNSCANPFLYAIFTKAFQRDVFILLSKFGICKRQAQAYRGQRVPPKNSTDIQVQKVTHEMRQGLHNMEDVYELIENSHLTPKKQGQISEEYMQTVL
# How it was run: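 Antagonist mode: compound-treated TSHR-expressing HEK293 cells were stimulated with 1.5 ng/mL TSH (final) in presence of Ro20-1724 for 30 min at RT. HTRF cAMP detection after 1 h; each compound tested at 15 concentrations, triplicate.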
# [6] = qHTS assay to identify small molecule agonists of the estrogen receptor alpha (ER-alpha) signaling pathway in the presence of an antagonist - cell viability counter screen (AID 1259386);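 note: cells exposed to compounds for 22 h at 37 °C before the viability read; nearly all actives have a fitted effect of over 30% in size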; note: potency is the fitted concentration of half-maximal effect
# How it was run: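 ICI-182,780 at 10.0nM final accompanies the compound titration (15 concentrations, 22hr, 37C) on VM7Luc4E2 cells. The CellTiter-Fluor fluorescence readout runs in the same wells as the luciferase assay.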
# [7] = target: Progesterone receptor (Homo sapiens) (UniProt P06401); experiment: qHTS assay to identify small molecule agonists of the progesterone receptor (PR) signaling pathway (AID 1346784; calls by dose curve; note: nearly all actives have a fitted effect of over 30% in size)
# Progesterone receptor (Homo sapiens), sequence (P06401 whole entry, looked up): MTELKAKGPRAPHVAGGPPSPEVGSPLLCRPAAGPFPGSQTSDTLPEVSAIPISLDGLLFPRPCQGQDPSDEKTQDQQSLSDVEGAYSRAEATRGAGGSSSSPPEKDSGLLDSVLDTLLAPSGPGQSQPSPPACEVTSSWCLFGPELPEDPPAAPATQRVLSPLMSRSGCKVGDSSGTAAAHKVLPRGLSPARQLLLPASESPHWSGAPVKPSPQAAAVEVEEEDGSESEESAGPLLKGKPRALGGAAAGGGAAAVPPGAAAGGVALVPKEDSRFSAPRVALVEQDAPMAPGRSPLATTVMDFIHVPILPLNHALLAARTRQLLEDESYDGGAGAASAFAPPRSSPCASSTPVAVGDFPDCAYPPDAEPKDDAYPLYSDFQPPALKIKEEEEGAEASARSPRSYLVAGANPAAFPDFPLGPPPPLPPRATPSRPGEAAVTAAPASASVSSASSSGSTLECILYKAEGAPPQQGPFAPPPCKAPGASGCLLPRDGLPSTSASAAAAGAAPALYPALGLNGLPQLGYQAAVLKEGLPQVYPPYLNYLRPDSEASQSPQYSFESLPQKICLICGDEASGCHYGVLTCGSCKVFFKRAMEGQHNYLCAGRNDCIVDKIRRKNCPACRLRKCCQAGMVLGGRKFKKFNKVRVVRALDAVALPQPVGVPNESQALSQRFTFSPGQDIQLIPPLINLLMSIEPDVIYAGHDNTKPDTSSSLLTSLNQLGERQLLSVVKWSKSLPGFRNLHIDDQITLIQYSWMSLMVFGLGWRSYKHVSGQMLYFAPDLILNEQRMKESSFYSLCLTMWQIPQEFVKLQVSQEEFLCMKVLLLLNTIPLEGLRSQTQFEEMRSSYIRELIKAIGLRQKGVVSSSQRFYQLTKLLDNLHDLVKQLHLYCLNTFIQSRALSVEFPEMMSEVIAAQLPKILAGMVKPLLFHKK
# How it was run: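 PR-UAS-bla HEK 293T cells (beta-lactamase reporter under UAS) in 2% charcoal-stripped FBS, dosed with 23 nL compound after 6 hr, incubated 16hr at 37C. LiveBLAzer B/G FRET substrate added, fluorescence read after 2 hours.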
# [8] = qHTS assay to identify small molecule antagonists of the progesterone receptor (PR) signaling pathway - cell viability counter screen (AID 1346798); note: series mostly up to about 92 µM; nearly all actives have a fitted effect of over 50% in size
# How it was run: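 PR-UAS-bla HEK293T cells, 3,000/well in 2% charcoal-stripped FBS medium, dosed with compounds plus R5020 agonist and incubated 16 h at 37C. Viability then measured in the same wells by CellTiter-Glo luminescence after 30 min at RT.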
# [9] = qHTS assay to identify small molecule agonists of the progesterone receptor (PR) signaling pathway - cell viability counter screen (AID 1346799; calls by dose curve; note: nearly all actives have a fitted effect of over 45% in size)
# How it was run: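 Counter screen in the PR-UAS-bla HEK293T wells (2% charcoal-stripped FBS, 16 h compound exposure at 37 C) after the bla read. CellTiter-Glo added, 30 min at room temperature, luminescence read as cell viability.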
# [10] = qHTS assay to identify small molecule antagonists of the TGF-beta/Smad signaling pathway - cell viability counter screen (AID 1346824); note: nearly all actives have a fitted effect of over 50% in size
# How it was run: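 Cytotoxicity counter-screen run in the same wells as the beta-lactamase Smad reporter read: CellTiter-Glo luminescence after 30 min at room temperature. HEK 293T SBE-bla cells had 5 hr compound exposure at 37 C with TGF-beta1 (0.25 ng/mL stock).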
# [11] = qHTS assay to identify small molecule agonists of the TGF-beta/Smad signaling pathway - cell viability counter screen (AID 1346829); note: top concentration of the series differs between compounds; nearly all actives have a fitted effect of over 45% in size
# How it was run: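 Luminescence from CellTiter-Glo, read after a 30 min room-temperature incubation, gives cell viability of SBE-bla HEK 293T cells treated 5 hr with compounds at 37 C.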
# [12] = qHTS assay to identify small molecule agonists of the TGF-beta/Smad signaling pathway (AID 1346859; active = well fitted activation curve with a large enough effect in the signal ratio in the repeat runs, not every such curve was filed as active; the % refers to the signal ratio; note: series mostly up to about 77 µM)
# How it was run: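 SBE-bla HEK293T cells plated overnight, then compound exposure for 5 h at 37 C. Beta-lactamase reporter read with LiveBLAzer B/G FRET substrate after 2 h at room temperature, fluorescence at 405 nm excitation, 460/530 nm emission.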
# [13] = target: Thyrotropin-releasing hormone receptor (Homo sapiens) (UniProt P34981); experiment: qHTS assay to identify small molecule antagonists of the thyrotropin-releasing hormone receptor (TRHR) signaling pathway (AID 1346877; active = well fitted inhibition curve with a large enough effect in the repeat runs, not every such curve was filed as active; note: series mostly up to about 51 µM)
# Thyrotropin-releasing hormone receptor (Homo sapiens), sequence (P34981 whole entry, looked up): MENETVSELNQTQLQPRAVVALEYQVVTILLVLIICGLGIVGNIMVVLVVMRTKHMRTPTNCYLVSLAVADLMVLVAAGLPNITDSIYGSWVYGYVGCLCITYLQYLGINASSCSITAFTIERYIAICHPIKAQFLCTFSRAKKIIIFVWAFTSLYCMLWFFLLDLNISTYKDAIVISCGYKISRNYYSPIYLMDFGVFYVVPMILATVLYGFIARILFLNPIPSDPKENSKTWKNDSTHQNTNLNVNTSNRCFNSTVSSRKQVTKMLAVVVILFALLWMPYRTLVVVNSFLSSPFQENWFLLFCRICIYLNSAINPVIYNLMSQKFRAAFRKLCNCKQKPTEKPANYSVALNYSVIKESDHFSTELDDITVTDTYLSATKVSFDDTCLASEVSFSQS
# How it was run: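 Screening used HEK293 cells engineered with TRHR, with a brief 5 min room-temperature compound exposure preceding addition of TRH to 1 nM. The read-out was kinetic calcium-dye fluorescence, concentration-response from 15 doses in triplicate.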
# [14] = target: Thyrotropin-releasing hormone receptor (Homo sapiens) (UniProt P34981); experiment: qHTS assay to identify small molecule agonists of the thyrotropin-releasing hormone receptor (TRHR) signaling pathway (AID 1346891; calls by dose curve; note: series mostly up to about 58 µM)
# How it was run: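 HEK293 cells expressing TRHR plated 18 h at 37 C/5% CO2, calcium dye-loaded 2 h at 37 C, then compound added (agonist mode); kinetic calcium fluorescence read 3 min at 1 s intervals; 15 concentrations in triplicate.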
# [15] = qHTS assay to identify small molecule agonists of the estrogen receptor beta (ER-beta) signaling pathway - cell viability counter screen (AID 1259380); note: nearly all actives have a fitted effect of over 30% in size
# How it was run: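 Cells used were ER-beta-UAS-bla HEK293T in medium with 2% charcoal-stripped FBS. They were treated for 16 hr at 37C. Viability came from CellTiter-Glo luminescence.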
# [16] = target: Estrogen receptor (Homo sapiens) (UniProt P03372); experiment: qHTS assay to identify small molecule agonists of the estrogen receptor alpha (ER-alpha) signaling pathway in the presence of an antagonist (AID 1259383; calls by dose curve; note: top concentration of the series differs between compounds; nearly all actives have a fitted effect of over 15% in size)
# Estrogen receptor (Homo sapiens), sequence (P03372 whole entry, looked up): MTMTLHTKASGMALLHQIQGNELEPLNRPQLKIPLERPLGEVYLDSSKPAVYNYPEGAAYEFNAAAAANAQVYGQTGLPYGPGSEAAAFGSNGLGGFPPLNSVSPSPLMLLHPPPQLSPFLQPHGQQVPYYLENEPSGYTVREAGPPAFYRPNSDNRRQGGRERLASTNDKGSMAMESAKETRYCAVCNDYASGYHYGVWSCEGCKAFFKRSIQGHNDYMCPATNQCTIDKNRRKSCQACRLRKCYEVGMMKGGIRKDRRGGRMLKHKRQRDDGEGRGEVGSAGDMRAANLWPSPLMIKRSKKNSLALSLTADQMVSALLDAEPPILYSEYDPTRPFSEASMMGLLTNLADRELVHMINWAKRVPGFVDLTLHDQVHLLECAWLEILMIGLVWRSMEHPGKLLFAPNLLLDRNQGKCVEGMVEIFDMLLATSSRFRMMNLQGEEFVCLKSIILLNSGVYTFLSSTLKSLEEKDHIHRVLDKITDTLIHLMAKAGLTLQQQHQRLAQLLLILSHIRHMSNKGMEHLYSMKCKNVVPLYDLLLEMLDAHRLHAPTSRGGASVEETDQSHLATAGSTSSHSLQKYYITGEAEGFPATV
# How it was run: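 Using VM7Luc4E2 cells seeded 24hr before treatment, antagonist ICI-182,780 (10.0nM final) was added, followed by compounds at 15 concentrations. Plates incubated 22hr; ONE-Glo luminescence quantified reporter activity.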
# [17] = qHTS assay to identify small molecule agonists of the androgen receptor (AR) signaling pathway in the presence of an antagonist - cell viability counter screen (AID 1259379);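 note: MDA-kb2 human breast cancer cells carrying an MMTV luciferase reporter; series mostly up to about 92 µM; nearly all actives have a fitted effect of over 25% in size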
# How it was run: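 A CellTiter-Fluor read-out measured viability of MDA-kb2 reporter cells (MMTV promoter with AR and GR response elements). Treatment: nilutamide 3.0uM final with compounds at 15 concentrations, 16 hr, 37C, 0% CO2.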
# [18] = target: Androgen receptor (Homo sapiens) (UniProt P10275); experiment: qHTS assay to identify small molecule agonists of the androgen receptor (AR) signaling pathway in the presence of an antagonist (AID 1259381; calls by dose curve; note: nearly all actives have a fitted effect of over 15% in size)
# Androgen receptor (Homo sapiens), sequence (P10275 whole entry, looked up): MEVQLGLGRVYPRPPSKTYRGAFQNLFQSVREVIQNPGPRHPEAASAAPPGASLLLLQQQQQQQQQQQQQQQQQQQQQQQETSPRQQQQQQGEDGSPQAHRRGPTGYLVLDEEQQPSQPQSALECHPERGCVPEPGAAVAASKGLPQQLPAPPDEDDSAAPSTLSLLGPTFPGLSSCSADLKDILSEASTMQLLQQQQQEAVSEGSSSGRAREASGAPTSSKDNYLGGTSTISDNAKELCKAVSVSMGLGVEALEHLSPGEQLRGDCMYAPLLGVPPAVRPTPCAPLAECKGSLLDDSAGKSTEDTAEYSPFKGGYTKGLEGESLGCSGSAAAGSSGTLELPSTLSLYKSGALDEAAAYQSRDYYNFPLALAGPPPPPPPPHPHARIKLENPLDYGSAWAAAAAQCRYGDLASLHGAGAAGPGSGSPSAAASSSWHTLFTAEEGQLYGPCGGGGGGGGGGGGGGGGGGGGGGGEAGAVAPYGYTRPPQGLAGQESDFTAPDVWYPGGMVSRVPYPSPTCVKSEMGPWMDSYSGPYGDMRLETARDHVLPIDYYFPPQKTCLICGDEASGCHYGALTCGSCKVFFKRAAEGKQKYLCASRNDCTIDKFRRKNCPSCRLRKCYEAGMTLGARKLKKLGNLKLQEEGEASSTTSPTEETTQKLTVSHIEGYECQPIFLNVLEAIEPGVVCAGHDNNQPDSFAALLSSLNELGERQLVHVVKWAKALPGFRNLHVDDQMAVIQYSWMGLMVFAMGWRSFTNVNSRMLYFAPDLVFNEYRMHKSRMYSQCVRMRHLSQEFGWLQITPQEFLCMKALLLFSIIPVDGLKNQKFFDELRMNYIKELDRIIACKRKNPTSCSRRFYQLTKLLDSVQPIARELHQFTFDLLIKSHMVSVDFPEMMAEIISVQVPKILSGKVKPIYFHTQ
# How it was run: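 Using human MDA-kb2 cells with an MMTV promoter–luciferase construct (AR and GR response elements), agonist activity is scored under 3.0uM nilutamide (final) co-treatment; 16hr incubation, 37C, luminescence readout via ONE-Glo.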
# [19] = target: Progesterone receptor (Homo sapiens) (UniProt P06401); experiment: qHTS assay to identify small molecule antagonists of the progesterone receptor (PR) signaling pathway (AID 1346795; active = well fitted inhibition curve with a large enough effect in the signal ratio in the repeat runs, not every such curve was filed as active; the % refers to the signal ratio; note: potency is the fitted concentration of half-maximal effect)
# How it was run: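 PR-UAS-bla HEK293T cells with beta-lactamase reporter under UAS control, in 2% charcoal-stripped FBS, treated with compounds plus 1 nM promegestone (R5020, final) for 16 hr at 37C. Read-out: FRET beta-lactamase substrate fluorescence after 2 hr at room temperature.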
Compound,Potency [1],Potency [2],outcome [3],outcome [4],outcome [5],Potency [6],Potency [7],outcome [8],outcome [9],outcome [10],outcome [11],outcome [12],outcome [13],outcome [14],Potency [15],Potency [16],Potency [17],Potency [18],Potency [19]
CC1(C)OC[C@@H]2O[C@@]3(C(=O)O)OC(C)(C)O[C@H]3[C@@H]2O1,inactive,inactive,inactive,inactive,inactive,inactive,inactive,inactive,inactive,inactive,inactive,inactive,inactive,inactive,–,–,–,–,–
c1ccc2c(c1)Cc1ccccc1-2,inactive,–,inactive,inactive,inactive,inactive,inactive,inactive,inactive,inactive,inactive,inactive,–,–,inactive,inactive,–,–,–
O=C(O)c1cc2ccccc2cc1O,–,–,inactive,inactive,inactive,inactive,inactive,inactive,inactive,inactive,inactive,inactive,–,–,inactive,inactive,inactive,inactive,inactive
COc1ccccc1OCC(O)CO (stereo not given),inactive,–,inactive,inactive,inactive,inactive,inactive,inactive,inactive,inactive,inactive,inactive,inactive,inactive,inactive,–,inactive,inactive,inactive
O=C(O)Cn1c(=O)n(Cc2ccc(Br)cc2F)c(=O)c2ccc(Cl)cc21,inactive,–,inactive,inactive,inactive,inactive,inactive,inactive,inactive,inactive,inactive,inactive,inactive,inactive,–,inactive,–,inactive,inactive
COC(=O)CCCC(=O)OC,–,–,inactive,inactive,inactive,inactive,inactive,inactive,inactive,inactive,inactive,inactive,inactive,inactive,–,–,inactive,–,–
CCCCCCCCCCO,inactive,–,inactive,inactive,inactive,inactive,inactive,inactive,inactive,inactive,inactive,inactive,inactive,inactive,inactive,inactive,inactive,–,–
Clc1ccccn1,inactive,–,inactive,inactive,inactive,inactive,inactive,inactive,inactive,inactive,inactive,inactive,inactive,inactive,inactive,–,inactive,–,inactive
CN(C)CCOC(=O)COc1ccc(Cl)cc1,inactive,–,inactive,inactive,inactive,inactive,inactive,inactive,inactive,inactive,inactive,inactive,inactive,inactive,inactive,–,inactive,–,inactive
O=S(=O)(O)c1ccc(N=Nc2c(O)ccc3cc(S(=O)(=O)O)ccc23)cc1,–,–,inactive,–,–,48.8 µM (active) and 27.3 µM (active),inactive,inactive,inactive,inactive,inactive,inactive,inactive,inactive,inactive,inactive,–,–,inactive
O=C1CCCC1,inactive,inactive,inactive,–,–,inactive,inactive,inactive,inactive,inactive,inactive,inactive,inactive,inactive,inactive,inactive,–,–,inactive
OCc1cccc(Oc2ccccc2)c1,–,–,inactive,inactive,inactive,inactive,inactive,inactive,inactive,inactive,inactive,inactive,inactive,inactive,inactive,–,inactive,inactive,54.5 µM (active)

# Source: PubChem BioAssay (Tox21)
